Some test systems named below: NCI-H23 lung; NCI-H226 lung; NCI-H322M lung; HOP-62 NSCLC; HOP-92 NSCLC; NCI-H522 lung; A549/ATCC NSCLC; 786-0 renal; COLO 205 colon; DU-145 prostate; K-562 leukemia; MALME-3M melanoma; MDA-MB-231 breast; SF-268 CNS; SF-295 CNS; SF-539 CNS; UACC-257 melanoma; M14 melanoma; RXF 393 renal.
Common to all, as to test: NCI-60 one-dose screen, 48 h (100 = growth as untreated, 0 = no growth, -100 = all killed)
What all share (details): 10 µM unless noted

SMILES strings stand for the structures. This is part of a sample that, as a whole, favours compounds with a hit. Of some 83,000 tested, about 20% had one in any assay.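 Testing used 96-well plates and a 48-hour single-concentration exposure. Example: -40 means 40% of the starting cells died.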 Values without a mark were called inactive. Calls of active or inactive are those of the source. Rule for the calls: active = growth percent below 10; inactive = the rest.

We go through eleven compounds from PubChem BioAssay (NCI).

As for `Cc1c(C2=CCCCC2)c2ccccn2c1C(=O)c1cccc(S(=O)(=O)N2CCOCC2)c1`, the growth is 75.6% in the assay with NCI-H23 lung; 93.2% in the assay on NCI-H226 lung; 80.7% in the assay on NCI-H322M lung; 70% with HOP-62 NSCLC; 53.9% with HOP-92 NSCLC; 68.1% in the assay on NCI-H522 lung. Moreover, the growth with A549/ATCC NSCLC was 69.4%; in the assay on 786-0 renal, 51%; in the assay with COLO 205 colon it was 102%; in the assay with DU-145 prostate, 98.3%; in the assay with K-562 leukemia, 57.4%; with MALME-3M melanoma, 73.5%. The growth with MDA-MB-231 breast was 92%; in the assay on SF-268 CNS, 75%; in the assay with SF-295 CNS it was 34.6%; in the assay on SF-539 CNS, 97.2%; in the assay with UACC-257 melanoma, 86.8%; in the assay with M14 melanoma it was 61.9%.

On to `c1ccc(CCSc2ncnc3nc[nH]c23)cc1`, for which the growth is 96.8% in the assay with NCI-H23 lung; 86.6% in the assay with NCI-H226 lung; 113% in the assay with NCI-H322M lung; 103% in the assay with HOP-62 NSCLC; 110% with HOP-92 NSCLC; 0.492% (active) in the assay on NCI-H522 lung. The growth is 77.3% in the assay with A549/ATCC NSCLC; 102% with 786-0 renal; 90.1% in the assay on COLO 205 colon; 108% in the assay with DU-145 prostate; 72.4% in the assay on K-562 leukemia; 106% in the assay with MALME-3M melanoma. Moreover, the growth in the assay with MDA-MB-231 breast is 85.2%; in the assay with SF-268 CNS, 103%; in the assay on SF-295 CNS, 75.6%; with SF-539 CNS, 84.8%; in the assay on UACC-257 melanoma, 46.2%; in the assay with M14 melanoma it was 97.5%.

For `COc1ccc(C(=O)c2cc3c(N)c(C(=O)Nc4cccc(Cl)c4C)sc3nc2C)cc1`, the growth was 29.3% in the assay on NCI-H23 lung; 44% in the assay with NCI-H226 lung; 52.6% with NCI-H322M lung; 29.1% in the assay with HOP-62 NSCLC; 27.7% in the assay on HOP-92 NSCLC; -8.11% (active) in the assay on NCI-H522 lung. In addition, the growth is 29% in the assay with 786-0 renal; -26.2% (active) with COLO 205 colon; 9.62% (active) with DU-145 prostate; 2.9% (active) with K-562 leukemia; 54.5% in the assay with MALME-3M melanoma; 15% in the assay with MDA-MB-231 breast. For the same compound, the growth was 18.4% in the assay on SF-268 CNS; 26.5% in the assay on SF-295 CNS; -10.2% (active) in the assay on SF-539 CNS; 57.6% in the assay with UACC-257 melanoma; 5.63% (active) with M14 melanoma.

Take `COc1ccc(C2=NN(C(C)=O)C(c3cn(Cc4ccc(Cl)cc4)c4ccccc34)C2)cc1` (configuration not stated): the growth in the assay on NCI-H23 lung is 73.3%; in the assay on NCI-H226 lung, 67.6%; in the assay with NCI-H322M lung, 83.1%; with HOP-62 NSCLC, 85.7%; in the assay with HOP-92 NSCLC, 61.2%; in the assay on NCI-H522 lung, 69.5%. The growth is 89.4% with 786-0 renal; 115% in the assay on COLO 205 colon; 97.4% in the assay on DU-145 prostate; 52.6% with K-562 leukemia; 72.2% in the assay with MALME-3M melanoma; 78.7% in the assay with MDA-MB-231 breast. Also, the growth in the assay on SF-268 CNS is 79.9%; in the assay on SF-295 CNS, 85.6%; in the assay with SF-539 CNS it was 82.1%; with UACC-257 melanoma it was 81.7%; in the assay on M14 melanoma, 99.4%.

For `O=C(N/N=C/c1ccncc1)c1ccccc1Nc1cccc(C(F)(F)F)c1`, the growth in the assay with NCI-H23 lung is 95.5%; with NCI-H226 lung it was 66.3%; with NCI-H322M lung, 88.5%; in the assay on HOP-62 NSCLC it was 97.6%; in the assay with HOP-92 NSCLC it was 47.3%; with NCI-H522 lung, 82%. The growth in the assay with A549/ATCC NSCLC is 55.6%; in the assay with 786-0 renal, 86.7%; in the assay on COLO 205 colon, 107%; in the assay on DU-145 prostate, 69.2%; in the assay on K-562 leukemia, 77.7%; with MALME-3M melanoma, 92.8%. The growth in the assay on MDA-MB-231 breast was 79.8%; in the assay with SF-268 CNS it was 69.5%; in the assay on SF-295 CNS, 94.5%; in the assay with SF-539 CNS, 112%; in the assay on UACC-257 melanoma, 62.9%; with M14 melanoma, 87.4%.

Regarding `COc1cc2oc(-c3cccc(C(=O)Nc4ccc(Cl)cc4)c3)cc(=O)c2c(OC)c1OC`, the growth was 44.3% in the assay on NCI-H23 lung; 36.5% in the assay on NCI-H226 lung; 37% in the assay with NCI-H322M lung; 12.8% with HOP-62 NSCLC; -2.18% (active) in the assay on HOP-92 NSCLC; 25.2% in the assay with NCI-H522 lung. Further, the growth in the assay on A549/ATCC NSCLC is 23.6%; in the assay with 786-0 renal, 12%; in the assay on COLO 205 colon it was 18%; with DU-145 prostate, 42.4%; in the assay with K-562 leukemia it was 16%; in the assay with MALME-3M melanoma it was 14.2%. The growth with MDA-MB-231 breast was -3.1% (active); with RXF 393 renal, -29% (active); with SF-268 CNS it was 48.3%; with SF-295 CNS it was -41.6% (active); with SF-539 CNS it was 35.2%; in the assay on UACC-257 melanoma, -7.18% (active). In addition, the growth in the assay with M14 melanoma was -18% (active).

In the case of `C=C(C)[C@H]1CC/C(C)=C/CC[C@]2(C)O[C@H]2CC/C(COC(=O)[C@@H](OC(C)=O)[C@H](NC(=O)c2ccccc2)c2ccccc2)=C\[C@@H]1O`, the growth is 98.5% in the assay on NCI-H23 lung; 95% in the assay with NCI-H226 lung; 104% in the assay on NCI-H322M lung; 97.6% in the assay with HOP-62 NSCLC; 59.4% with HOP-92 NSCLC; 59.5% in the assay on NCI-H522 lung. Further, the growth in the assay with A549/ATCC NSCLC was 87.3%; in the assay with 786-0 renal, 85.1%; in the assay with COLO 205 colon, 113%; in the assay with DU-145 prostate it was 102%; in the assay with K-562 leukemia, 129%; in the assay on MALME-3M melanoma, 100%. Besides, the growth was 88.5% in the assay on MDA-MB-231 breast; 90.2% in the assay with SF-268 CNS; 88.8% in the assay with SF-295 CNS; 87.2% with SF-539 CNS; 83.1% in the assay on UACC-257 melanoma; 90.6% with M14 melanoma.

Take `CC(C)(C)CC(C)(C)Nc1c(-c2ccc(C(F)(F)F)cc2)nc2cnccn12`: the growth is 82.4% in the assay with NCI-H23 lung; 92.5% in the assay with NCI-H226 lung; 103% in the assay with NCI-H322M lung; 92.7% in the assay with HOP-62 NSCLC; 82.6% with HOP-92 NSCLC; 67.4% in the assay with NCI-H522 lung. Further, the growth is 83.1% in the assay on A549/ATCC NSCLC; -12.3% (active) in the assay with 786-0 renal; 96% in the assay with COLO 205 colon; 93% with DU-145 prostate; 65.6% in the assay with K-562 leukemia; 103% in the assay on MALME-3M melanoma. Also, the growth is 86% with MDA-MB-231 breast; 88.8% with SF-268 CNS; 86.3% in the assay with SF-295 CNS; 86% in the assay with SF-539 CNS; 98.7% in the assay with UACC-257 melanoma; -54.1% (active) in the assay with M14 melanoma.

Consider `Cc1cn(-c2cc(C(=O)Nc3cccc(C#Cc4cccc5[nH]nc(N)c45)c3)cc(C(F)(F)F)c2)cn1`, for which the growth was 44.1% with NCI-H23 lung; 33.1% in the assay with NCI-H226 lung; 68.4% with NCI-H322M lung; 45.1% in the assay on HOP-62 NSCLC; 26.4% with HOP-92 NSCLC; 51.7% in the assay on NCI-H522 lung. In addition, the growth with A549/ATCC NSCLC is 63.2%; in the assay on 786-0 renal, 66.7%; in the assay on COLO 205 colon it was 13.8%; in the assay on DU-145 prostate it was 72.5%; in the assay with K-562 leukemia it was 5.16% (active); in the assay on MALME-3M melanoma, -12% (active). Further, the growth is 29.8% with MDA-MB-231 breast; 1.89% (active) in the assay with RXF 393 renal; 58.6% with SF-268 CNS; 67.2% in the assay with SF-295 CNS; 25.3% with SF-539 CNS; 18.1% with UACC-257 melanoma. Also, the growth in the assay on M14 melanoma was 11.5%.

With `O=C(O)C(/C=C/c1ccco1)=N\Nc1nc(-c2ccc(Cl)cc2)cs1`, the growth was 57.7% in the assay on NCI-H23 lung; 84% with NCI-H226 lung; 68.5% in the assay with NCI-H322M lung; 46.4% in the assay with HOP-62 NSCLC; 51.8% in the assay with HOP-92 NSCLC; 39.4% in the assay with NCI-H522 lung. The growth in the assay with 786-0 renal was 51.8%; in the assay with COLO 205 colon it was 94.6%; in the assay with DU-145 prostate, 70.1%; with K-562 leukemia it was 65.7%; with MALME-3M melanoma, 79%; with MDA-MB-231 breast, 84.8%. For the same compound, the growth in the assay on SF-268 CNS was 50.9%; with SF-295 CNS, 27.8%; in the assay with SF-539 CNS, 43.4%; in the assay with UACC-257 melanoma, 72.2%; in the assay with M14 melanoma, 43.7%.

For the compound `CCN(CC)CCSCCCNc1c(C)cnc2cc(Cl)ccc12`, the growth with NCI-H23 lung was 89.8%; in the assay with NCI-H226 lung, 100%; in the assay with NCI-H322M lung, 90.8%; in the assay with HOP-62 NSCLC, 85.2%; in the assay with HOP-92 NSCLC, 81.6%; with NCI-H522 lung, 102%. Besides, the growth is 95.9% with A549/ATCC NSCLC; 82.7% with 786-0 renal; 61.4% in the assay on COLO 205 colon; 88.2% in the assay on DU-145 prostate; 5.33% (active) in the assay with K-562 leukemia; 87% with MALME-3M melanoma. Also, the growth in the assay with MDA-MB-231 breast was 61.9%; in the assay on SF-268 CNS, 81%; with SF-295 CNS it was 90.5%; with SF-539 CNS it was 71%; in the assay on UACC-257 melanoma, 113%; in the assay with M14 melanoma, 89.5%.
